High-throughput results from PubChem BioAssay.
This is a sample that favours compounds with a hit; in the whole collection about 9.2% have one here.
Rab9 prom act = Rab9 promoter activation; AID 485297; Huh7 Rab9 promoter-luciferase reporter, luminescence, 24 h; actives 2.8% (n = 320,000); Potency, µM (series often up to 9.22 µM), actives largely listed as activators; further: nearly all actives have a fitted effect of over 60% in size
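Luminescence read-out: Huh7 cells stably expressing Rab9-luciferase, treated 24 h with compound at 37 °C, then lysed with luciferase reagent for 10 min at ambient before reading.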
ELG1 repair inh = blocks ELG1-dependent DNA repair in HEK293T cells. actives 2.3% (n = 330,000). HEK293T ELG1-luciferase reporter, luminescence, 16 h; DNA damage induced by 5-fluorouridine. Potency, µM (highest dose often 46.1 µM), most hits filed as inhibitors; further: nearly all actives have a fitted effect of over 55% in size
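Overnight (16 hr) co-exposure of 2,000 cells/well to 5-fluorouridine and compound at 37 °C preceded detection. Luciferase was quantified via ONE-Glo luminescence; loss of signal denotes inhibition.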
NPC1 prom act = activators of NPC1 promoter | Huh7 NPC1 promoter luciferase reporter, 24 h | Potency, µM (titrated, usually from 9.22 µM), most hits filed as activators | actives 2.4% (n = 320,000) | AID 485313; further: nearly all actives have a fitted effect of over 60% in size
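Cells: Huh7 expressing luciferase under the NPC1 promoter, 1500/well. Seeded 2 h, compound added, incubated 24 h at 37 °C. Luciferase reagent, 10 min ambient, then luminescence.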
FLuc modulator = firefly luciferase modulation, counter-screen for miR-21 project; purified FLuc, Km substrates, luminescence inhibition; P08659; Potency, µM (top dose mostly 57.5 µM), actives largely listed as inhibitors; actives 6.9% (n = 360,000); further: nearly all actives have a fitted effect of over 55% in size
Target sequence (P08659 whole entry, looked up): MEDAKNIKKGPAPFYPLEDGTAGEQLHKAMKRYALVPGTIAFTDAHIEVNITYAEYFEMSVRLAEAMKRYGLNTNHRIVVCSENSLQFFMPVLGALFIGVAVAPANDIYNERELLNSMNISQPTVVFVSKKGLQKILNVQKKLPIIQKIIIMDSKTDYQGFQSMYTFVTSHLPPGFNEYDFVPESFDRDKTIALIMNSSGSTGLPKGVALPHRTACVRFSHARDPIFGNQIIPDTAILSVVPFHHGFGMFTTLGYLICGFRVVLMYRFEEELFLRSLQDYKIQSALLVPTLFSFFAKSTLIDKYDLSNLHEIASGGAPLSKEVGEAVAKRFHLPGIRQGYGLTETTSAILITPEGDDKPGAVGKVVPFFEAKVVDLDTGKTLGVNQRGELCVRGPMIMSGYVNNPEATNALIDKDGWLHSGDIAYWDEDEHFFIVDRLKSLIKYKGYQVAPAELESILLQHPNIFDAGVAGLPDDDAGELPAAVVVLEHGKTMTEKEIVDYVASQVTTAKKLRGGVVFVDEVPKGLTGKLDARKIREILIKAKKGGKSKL
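Biochemical qHTS of compounds, final roughly 60 µM downward over six points, against 10 nM purified firefly luciferase using Km concentrations of substrates (10 uM D-luciferin, 10 uM ATP) in Tris acetate pH 7.5 buffer; luminescence output.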
ELG1 genotox = induces genotoxicity in HEK293T cells with luciferase-tagged ELG1 | HEK293T ELG1-luciferase reporter, luminescence, 16 h | AID 504466 | Potency, µM (titrated, usually from 46 µM), actives largely listed as activators | actives 1.3% (n = 330,000); further: nearly all actives have a fitted effect of over 60% in size
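Step 1: seed 2,000 HEK293T ELG1-luciferase cells per well. Step 2: add compound or DMSO, incubate 16 hr at 37 °C. Step 3: ONE-Glo, 30 min at room temperature, read luminescence.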
SMN2 splice up = SMN2 splice variant enhancement. Potency, µM (doses to about 46.1 µM), usual class: activators. AID 1458. HEK293 SMN2-luciferase splicing reporter, luminescence, 30-36 h. actives 2.8% (n = 210,000); further: nearly all actives have a fitted effect of over 55% in size
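qHTS luciferase splicing reporter: luminescence rises when SMN2 exon 7 is included in transfected HEK293 cells. Compound exposure lasted 30-36 h at 37C, with 4.5 mM final sodium butyrate as control, followed by a ONE-Glo read.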
Hits are given with their value; i = inactive; ? = inconclusive; nt = no result given; [ ] = another dose, or the depositor's remark. The call rests on the fitted dose curve; in most records, active means well fitted curve in the direction sought with a large enough effect; inconclusive means small, poorly fitted or top-dose-only effect, or another doubt; inactive means no such curve, though single readings can be large; an effect the other way counts as inactive or inconclusive.

SMILES	Rab9 prom act	ELG1 repair inh	NPC1 prom act	FLuc modulator	ELG1 genotox	SMN2 splice up
O=P(O)(O)O	nt	nt	nt	nt	nt	i
Clc1ncccc1-c1nnn(-c2ccccc2)n1	1.4µM	?	1.1µM	2.4µM	6.5µM	nt
CC(C)Oc1ccc(C(=O)Nc2cccc(S(=O)(=O)N3CCCC3)c2)cc1	nt	23µM	nt	nt	i	nt
COc1cc(/C=N/NC(=O)COc2cccc(F)c2)ccc1OS(=O)(=O)c1ccc(C)cc1	i	18.4µM	i	i	i	i
CCOC(=O)c1cnc2c(ccc3ccccc32)c1Cl	i	?	i	3µM	?	nt
CC1(C)CC(=O)C2=C(C1)Nc1cc(Cl)ccc1S2	i	23µM	i	i	i	nt
COc1ccc(NC(=O)C2CCC(C(C)(C)C)CC2)cc1S(=O)(=O)N1CCOCC1 (stereo not given)	i	i	i	i	i	nt
COc1cc(CN(C(=O)c2ccc(Cl)cc2)C2CCS(=O)(=O)C2)cc(OC)c1OC (stereo not given)	nt	nt	nt	i	nt	i
CCC/C(C)=C/c1ccc(CC)cn1	i	?	i	9.53µM	i	nt
O=C(N/N=C/c1ccc(F)cc1)c1cc(-c2ccccn2)nc2ccccc12	i	i	i	i	i	nt
O=C(N/N=C/c1cccc([N+](=O)[O-])c1)c1ccc(Br)cc1	i	i	i	i	i	nt
CCC1CN(C(=O)N2CCC(C(=O)N3CCN(c4ccccc4F)CC3)CC2)c2ccccc2O1 (stereo not given)	nt	nt	nt	i	nt	nt
Cn1nnc2c(NCc3ccc(Cl)cc3)ncnc21	nt	nt	nt	i	nt	nt
COc1ccccc1C(=O)NCCn1cc(SCC(=O)Nc2cc(C)on2)c2ccccc21	i	23µM	i	?	i	i
CCc1ccc(-c2cc(C(=O)NCc3ccccn3)c3ccccc3n2)cc1	i	?	i	0.85µM	i	i
CC1CN(C(=O)c2cccc(C(=O)N3CC(C)OC(C)C3)c2)CC(C)O1 (stereo not given)	i	i	i	i	i	i
CC(C)(C)C(=O)Oc1ccc2cc(-c3ccc4ccccc4n3)c(=O)oc2c1	?	?	?	i	?	14.1µM
O=C(Nc1nc(-c2ccc(Oc3ccccc3)cc2)cs1)C1=COCCO1	i	?	i	?	i	i
O=C(/C=C/c1cccs1)Nc1nc(-c2ccccc2)cs1	i	?	i	6.7µM	i	i
Cc1ccsc1C(=O)OCc1csc(-c2ccccc2)n1	3.98µM	?	?	0.601µM	7.31µM	15.8µM
CCOc1nc(NCCO)nc(Nc2ccc([N+](=O)[O-])cc2)n1	i	10.3µM	i	i	i	i
CC1=CC2C(CC1=O)C(C)=CCC2C(C)C (stereo not given)	nt	nt	nt	nt	nt	i
Nc1nc(-c2ccccc2)nc2sc3c(c12)CCCC3	1.8µM	?	2.2µM	0.27µM	4.1µM	3.2µM
CC(C)(C)c1ccc(C(=O)Oc2ccc3c(c2)OCC3=O)cc1	i	i	i	2.7µM	i	i
COc1ccccc1N1CCN(c2nc(N)c(C#N)c(CC#N)c2C#N)CC1	i	i	i	i	i	i
SMILES	Rab9 prom act	ELG1 repair inh	NPC1 prom act	FLuc modulator	ELG1 genotox	SMN2 splice up
c1ccc2[nH]c(-c3cscn3)nc2c1	?	?	?	13µM	?	13µM
CCC1CSC(Nc2ccc(C(=O)/C=C/c3ccc(OC)c(OC)c3)cc2)=N1 (stereo not given)	i	21µM	i	24µM	i	i
O=C(CSc1ncnc2ccccc12)Nc1ccc2c(c1)OCCO2	i	i	i	17µM	i	i
COc1ccc2nc(NC(=O)CSCc3c(C)noc3C)sc2c1	i	?	i	?	?	nt
COc1cc2c(cc1NC(=O)C(C)Sc1nc3ccccc3n1C)oc1ccccc12 (stereo not given)	i	i	i	i	i	i
CNC(=O)Cn1ncc2c(C)n(Cc3ccc(C)cc3)c(C)c2c1=O	i	i	i	i	i	i
Cc1c(/C=N/NC(=O)c2cccnc2)c2ccccc2n1Cc1ccccc1	i	?	i	i	i	i
Cc1ccc(NS(=O)(=O)c2ccc3c(c2)OCCCO3)cc1S(=O)(=O)N1CCOCC1	i	i	i	nt	i	nt
COC(=O)c1ccc(CSc2nnc(C)s2)cc1	3.5µM	?	?	?	i	25µM
COCc1cc(C)nc2sc(C(=O)Nc3cccc(OC)c3)c(N)c12	3.16µM	?	2.24µM	8.49µM	?	nt
COc1cccc(OCC(=O)NCC2CCCO2)c1 (stereo not given)	nt	i	nt	nt	i	nt
COC(=O)c1[nH]c2ccc(Br)cc2c1NC(=O)CN1CCCc2ccccc21	i	8.2µM	i	i	i	i
Oc1c(C(c2ccccc2Cl)N2CCCC2)sc2nc(-c3ccco3)nn12 (stereo not given)	nt	nt	nt	i	nt	nt
COc1ccc(-n2nc(C(=O)NCC(=O)NCC3COc4ccccc4O3)c3ccccc3c2=O)cc1OC (stereo not given)	i	9.2µM	i	i	i	i
C=CCNC(=O)/C=C/c1cccs1	i	?	i	i	i	i
COc1cccc(-c2nn3c(-c4cccc(C)c4)nnc3s2)c1	i	?	i	19µM	i	i
CCOC(=O)C1=C(COC(=O)/C=C/c2cccc(OC)c2OC)NC(=O)NC1C (stereo not given)	i	?	i	i	i	nt
Cc1cc(C)c(O)c(-c2cc(C(=O)Nc3cccnc3)[nH]n2)c1	i	21µM	i	19µM	i	nt
O=C(NCCc1ccc(Cl)cc1)c1cnc2n(c1=O)CCS2	?	?	i	?	?	?
CCOC(=O)c1ccc(Nc2nnc(C)c3ccccc23)cc1	i	i	i	17µM	i	nt
CC(=O)c1ccc(NC(=O)COC(=O)c2c3c(nc4ccccc24)/C(=C\c2cccs2)CCC3)cc1	i	10µM	i	i	i	nt
O=C(Cc1ccc(Cl)cc1)NCC(c1cccs1)S(=O)(=O)c1ccc(F)cc1 (stereo not given)	nt	nt	nt	i	nt	nt
COc1ccc(/C=N/Nc2nc(-c3cccc(S(=O)(=O)N4CCCC4)c3)cs2)cc1OC	i	?	i	?	i	i
Cc1cc(C)cc(NC(=O)COC(=O)CCCC2=NS(=O)(=O)c3ccccc3N2)c1	i	i	i	i	i	i
COCCCn1c(=NC(=O)c2ccncc2)c(C#N)cc2c(=O)n3cccc(C)c3nc21	i	i	i	i	i	?
